Source: PubChem BioAssay (NCI)
Compounds without any hit were thinned out: in the full panel of roughly 79,000, 15% have a hit. Activity calls are given as the source filed them. Cut-off read from the data, not from the text of the source: active = growth inhibition above about 70%; inactive = the rest.

Assay: NCI Yeast Anticancer Drug Screen. Data for the mgt1 strain (AID 153)
Details: S. cerevisiae mgt1 mutant growth inhibition, hits give high values
Protocol: Growth inhibition of yeast strains with defined genetic alterations is measured as a screen for potential anti-cancer activity. Selected strains with alterations in DNA damage repair or cell cycle control were exposed to compounds and growth inhibition was measured relative to vehicle treated controls. The strain used in this assay is mgt1

Measured: growth inhibition

CN(C)CCNc1ccc2ncnc3c2c1C(=O)c1ccccc1-3
inactive: at 1.2 µM 2% | at 3.7 µM 6% | at 11.0 µM 22% | at 33.0 µM 25% | at 100.0 µM 38%

CN(C)C=NC1CCC(C(C)(C)C)CC1 (stereo not given)
inactive: at 1.2 µM -1% | at 3.7 µM -1% | at 11.0 µM 45%
active: at 33.0 µM 97% | at 100.0 µM 99%

CCN(CC)CCNc1ccc([N+](=O)[O-])c2nc3ccccc3c(N)c12
inactive: at 1.2 µM -14% | at 3.7 µM -18% | at 11.0 µM -20% | at 33.0 µM -21% | at 100.0 µM -15%

O=C(Oc1ccc2c(c1)CN(Cc1ccccc1)CO2)c1ccccc1
inactive: at 1.2 µM -1% | at 3.7 µM 0% | at 11.0 µM 2% | at 33.0 µM 10% | at 100.0 µM 39%

Oc1ccc(O)c(Cc2ccccc2)c1
active: at 33.0 µM 78% | at 100.0 µM 99%
inactive: at 1.2 µM 4% | at 3.7 µM 13% | at 11.0 µM 37%

CCc1ccc2c(c1)N(CC(C)CN(C)C)c1ccccc1S2 (stereo not given)
inactive: at 1.2 µM -3% | at 3.7 µM -4% | at 11.0 µM -6% | at 33.0 µM 0%
active: at 100.0 µM 76%

O=C(NCCCNCCN1C(=O)c2cccc3cc([N+](=O)[O-])cc(c23)C1=O)c1cc(-c2ccccc2)nc2ccccc12
active: at 100.0 µM 99%
inactive: at 1.2 µM -1% | at 3.7 µM 0% | at 11.0 µM -1% | at 33.0 µM 8%

O=C(/C=C/c1cc(Cl)cc(Cl)c1O)c1cccc(O)c1
active: at 11.0 µM 89% | at 33.0 µM 99% | at 100.0 µM 98%
inactive: at 1.2 µM 14% | at 3.7 µM 25%
